According to article PMC5540273 (PLoS ONE, 2017):
Values joined by “and” are separate entries in the source; they are usually repeats but may differ in a detail not shown here. Equal entries are not always repeated. Where two headings read alike, the source gives them in different places.

Tests used:
TAOK2 = details: concentration: 1 μM, replicates: in singlicate, n = 1
TAOK3 = details: concentration: 1 μM, replicates: in singlicate, n = 1
TBK1 = details: concentration: 1 μM, replicates: in singlicate, n = 1
TEC = details: concentration: 1 μM, replicates: in singlicate, n = 1
TESK1 = details: concentration: 1 μM, replicates: in singlicate, n = 1
TGFBR1 = details: n = 1
TGFBR2 = details: concentration: 1 μM, replicates: in singlicate, n = 1
TIE1 = details: concentration: 1 μM, replicates: in singlicate; n = 1
TIE2 = system: T1, TIE2; details: concentration: 1 μM, replicates: in singlicate; n = 1
T1 construct: gene TEK

TLK1 = details: concentration: 1 μM, replicates: in singlicate, n = 1
[1] = concentration: 1 μM, replicates: in singlicate
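Note: KINOMEscan kinase panel screen.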

In the case of `Cc1cccc(-c2nc(Nc3ccc4ncsc4c3)c3ccccc3n2)n1` [GW867588], the “%Inh” value (TAOK2) is reported as 0%, the “%Inh” value (TAOK3) is reported as 6% and the “%Inh” value (TBK1) is reported as 0%. The “%Inh” value (TEC) was 0%, the “%Inh” value (TESK1) was 0% and the “%Inh” value (TGFBR1; 1 µM) was 55%. For the same compound, the “%Inh” value (TGFBR2) was 0%, the “%Inh” value (TIE1) was 0% and the “%Inh” value (TIE2) was 0%. The “%Inh” value (TLK1) was 0%.

`COc1ccc(CNC(=O)NC2CCN(c3ccnc(Nc4ccc(OC)cc4)n3)C2)cc1` (centres unmarked) [GSK1379727] was tested, and the “%Inh” value (TAOK2) was 7%, the “%Inh” value (TAOK3) was 0% and the “%Inh” value (TBK1) was 0%. For the same compound, the “%Inh” value (TEC) was 0%, the “%Inh” value (TESK1) was 16% and the “%Inh” value (TGFBR1; [1]) was 38%. The “%Inh” value (TGFBR2) was 0%, the “%Inh” value (TIE1) was 17% and the “%Inh” value (TIE2) was 0%. For the same compound, the “%Inh” value (TLK1) was 0%.

For `Cc1c2ccc(N(C)c3ccnc(Nc4cccc(S(N)(=O)=O)c4)n3)cc2nn1Cc1ccccc1.Cl.Cl` [GW787226], the “%Inh” value (TAOK2) was 72%, the “%Inh” value (TAOK3) was 0% and the “%Inh” value (TBK1) was 35%. For the same compound, the “%Inh” value (TEC) was 11%, the “%Inh” value (TESK1) was 15% and the “%Inh” value (TGFBR1; [1]) was 0%. The “%Inh” value (TGFBR2) was 63%, the “%Inh” value (TIE1) was 92.2% and the “%Inh” value (TIE2) was 77%. The “%Inh” value (TLK1) was 0%.

With `CN(C(=O)c1ccc(-c2cc(-c3c[nH]nc3-c3ccccn3)ccn2)cc1)C1CCOCC1` [GW810083] the “%Inh” value (TAOK2) was 0%, the “%Inh” value (TAOK3) was 0% and the “%Inh” value (TBK1) was 0%. The “%Inh” value (TEC) was 0%, the “%Inh” value (TESK1) was 1% and the “%Inh” value (TGFBR1; 1 µM) was 77%. The “%Inh” value (TGFBR2) was 21%, the “%Inh” value (TIE1) was 0% and the “%Inh” value (TIE2) was 1%. The “%Inh” value (TLK1) was 0%.

`CN(C1=C(c2ccccc2)C(=O)NC1=O)c1ccccc1` [SB-334860] was tested, and the “%Inh” value (TAOK2) was 0%, the “%Inh” value (TAOK3) was 0% and the “%Inh” value (TBK1) was 29%. For the same compound, the “%Inh” value (TEC) was 7%, the “%Inh” value (TESK1) was 67% and the “%Inh” value (TGFBR1; [1]) was 26%. For the same compound, the “%Inh” value (TGFBR2) was 0%, the “%Inh” value (TIE1) was 0% and the “%Inh” value (TIE2) was 5%. For the same compound, the “%Inh” value (TLK1) was 20%.

`O=C1NC(=O)C(N2CCc3ccccc32)=C1c1cccc(Cl)c1` [SB-408010] was tested, and the “%Inh” value (TAOK2) was 0%, the “%Inh” value (TAOK3) was 0% and the “%Inh” value (TBK1) was 0%. The “%Inh” value (TEC) was 0%, the “%Inh” value (TESK1) was 30% and the “%Inh” value (TGFBR1; [1]) was 0%. The “%Inh” value (TGFBR2) was 1%, the “%Inh” value (TIE1) was 0% and the “%Inh” value (TIE2) was 12%. The “%Inh” value (TLK1) was 10%.

In the case of `Cc1nnc(-c2ccc3occ(-c4ccc(C(C)O)cc4)c3c2)o1` (centres unmarked), the “%Inh” value (TAOK2) is reported as 8%, the “%Inh” value (TAOK3) is reported as 0% and the “%Inh” value (TBK1) is reported as 30%. The “%Inh” value (TEC) was 0%, the “%Inh” value (TESK1) was 3% and the “%Inh” value (TGFBR1; [1]) was 3%. The “%Inh” value (TGFBR2) was 69%, the “%Inh” value (TIE1) was 18% and the “%Inh” value (TIE2) was 16%. For the same compound, the “%Inh” value (TLK1) was 0%.

In the case of `Fc1ccc(-c2ncn(CCCN3CCOCC3)c2-c2ccccn2)cc1` [SB-211742], the “%Inh” value (TAOK2) is reported as 5%, the “%Inh” value (TAOK3) is reported as 0% and the “%Inh” value (TBK1) is reported as 21%. The “%Inh” value (TEC) was 0%, the “%Inh” value (TESK1) was 0% and the “%Inh” value (TGFBR1; [1]) was 52%. The “%Inh” value (TGFBR2) was 6%, the “%Inh” value (TIE1) was 0% and the “%Inh” value (TIE2) was 27%. For the same compound, the “%Inh” value (TLK1) was 0%.

`Cl.Cl.Cl.Fc1ccc(-c2ncn(C3CCNCC3)c2-c2ccnc(Nc3ccccc3)n2)cc1` [SB-238039] was tested, and the “%Inh” value (TAOK2; 1 µM) was 78% and 0%, the “%Inh” value (TAOK3; 1 µM) was 91.5% and 57% and the “%Inh” value (TBK1; 1 µM) was 36% and 0%. The “%Inh” value (TEC; 1 µM) was 12% and 0%, the “%Inh” value (TESK1; 1 µM) was 8% and 0% and the “%Inh” value (TGFBR1; concentration: 1 μM, replicates: in singlicate, 1 µM) was 61% and 29%. The “%Inh” value (TGFBR2; 1 µM) was 16% and 12%, the “%Inh” value (TIE1) was 0% and the “%Inh” value (TIE2) was 0%. The “%Inh” value (TLK1; 1 µM) was 4% and 19%.

In the case of `O=C(NOCC1CC1)c1ccc(F)c(F)c1Nc1ccc(I)cc1Cl`, the “%Inh” value (TAOK2) is reported as 0%, the “%Inh” value (TAOK3) is reported as 0% and the “%Inh” value (TBK1) is reported as 0%. For the same compound, the “%Inh” value (TEC) was 0%, the “%Inh” value (TESK1) was 4% and the “%Inh” value (TGFBR1; [1]) was 0%. For the same compound, the “%Inh” value (TGFBR2) was 0%, the “%Inh” value (TIE1) was 0% and the “%Inh” value (TIE2) was 0%. For the same compound, the “%Inh” value (TLK1) was 3%.

For `Cc1ccc(C(=O)NCC(N)=O)cc1-n1c(C)cc(OCc2ccc(F)cc2F)c(Br)c1=O`, the “%Inh” value (TAOK2) was 7%, the “%Inh” value (TAOK3) was 0% and the “%Inh” value (TBK1) was 36%. The “%Inh” value (TEC) was 13%, the “%Inh” value (TESK1) was 31% and the “%Inh” value (TGFBR1; [1]) was 36%. The “%Inh” value (TGFBR2) was 26%, the “%Inh” value (TIE1) was 0% and the “%Inh” value (TIE2) was 0%. For the same compound, the “%Inh” value (TLK1) was 0%.

For `C[C@@H](Oc1cc(-n2cnc3ccc(NC(=O)NC(C)(C)C)cc32)sc1C(N)=O)c1ccccc1Cl` [GSK346294], the “%Inh” value (TAOK2) was 2%, the “%Inh” value (TAOK3) was 0% and the “%Inh” value (TBK1) was 27%. For the same compound, the “%Inh” value (TEC) was 20%, the “%Inh” value (TESK1) was 0% and the “%Inh” value (TGFBR1; [1]) was 0%. The “%Inh” value (TGFBR2) was 4%, the “%Inh” value (TIE1) was 3% and the “%Inh” value (TIE2) was 0%. For the same compound, the “%Inh” value (TLK1) was 21%.

With `CCc1ccnc(/C=C/c2n[nH]c3cc(Sc4ccccc4C(=O)NC)ccc23)c1` the “%Inh” value (TAOK2) was 100%, the “%Inh” value (TAOK3) was 0% and the “%Inh” value (TBK1) was 0%. The “%Inh” value (TEC) was 3%, the “%Inh” value (TESK1) was 8% and the “%Inh” value (TGFBR1; [1]) was 0%. For the same compound, the “%Inh” value (TGFBR2) was 0%, the “%Inh” value (TIE1) was 48% and the “%Inh” value (TIE2) was 8%. The “%Inh” value (TLK1) was 0%.

In the case of `O=C(NCCNc1ccnc(Nc2ccc(F)cc2)n1)Nc1ccccc1F` [GSK1379880], the “%Inh” value (TAOK2) is reported as 0%, the “%Inh” value (TAOK3) is reported as 0% and the “%Inh” value (TBK1) is reported as 6%. The “%Inh” value (TEC) was 14%, the “%Inh” value (TESK1) was 0% and the “%Inh” value (TGFBR1; [1]) was 0%. The “%Inh” value (TGFBR2) was 0%, the “%Inh” value (TIE1) was 0% and the “%Inh” value (TIE2) was 0%. The “%Inh” value (TLK1) was 2%.

`c1ccc(-c2cc(-c3c[nH]nc3-c3ccccn3)ccn2)cc1` [GW576604] was tested, and the “%Inh” value (TAOK2) was 0%, the “%Inh” value (TAOK3) was 0% and the “%Inh” value (TBK1) was 5%. The “%Inh” value (TEC) was 0%, the “%Inh” value (TESK1) was 9% and the “%Inh” value (TGFBR1; 1 µM) was 75%. The “%Inh” value (TGFBR2) was 62%, the “%Inh” value (TIE1) was 0% and the “%Inh” value (TIE2) was 0%. For the same compound, the “%Inh” value (TLK1) was 1%.

For `O=C(c1ccc(-c2cc(-c3c[nH]nc3-c3ccccn3)ccn2)cc1)N1CCOCC1` [GW812171], the “%Inh” value (TAOK2) was 33%, the “%Inh” value (TAOK3) was 2% and the “%Inh” value (TBK1) was 31%. For the same compound, the “%Inh” value (TEC) was 16%, the “%Inh” value (TESK1) was 11% and the “%Inh” value (TGFBR1; 1 µM) was 90.7%. For the same compound, the “%Inh” value (TGFBR2) was 11%, the “%Inh” value (TIE1) was 0% and the “%Inh” value (TIE2) was 1%. The “%Inh” value (TLK1) was 0%.

In the case of `CN1c2ccc(NCc3ccc(F)cc3)cc2-c2c(cnn2C)S1(=O)=O`, the “%Inh” value (TAOK2) is reported as 26%, the “%Inh” value (TAOK3) is reported as 0% and the “%Inh” value (TBK1) is reported as 0%. The “%Inh” value (TEC) was 0%, the “%Inh” value (TESK1) was 14% and the “%Inh” value (TGFBR1; [1]) was 2%. For the same compound, the “%Inh” value (TGFBR2) was 16%, the “%Inh” value (TIE1) was 8% and the “%Inh” value (TIE2) was 0%. The “%Inh” value (TLK1) was 13%.

In the case of `Cc1cccc(-c2nc(-c3ccc(S(C)(=O)=O)cc3)sc2-c2ccncc2)c1`, the “%Inh” value (TAOK2) is reported as 0%, the “%Inh” value (TAOK3) is reported as 0% and the “%Inh” value (TBK1) is reported as 0%. For the same compound, the “%Inh” value (TEC) was 26%, the “%Inh” value (TESK1) was 0% and the “%Inh” value (TGFBR1; [1]) was 16%. The “%Inh” value (TGFBR2) was 0%, the “%Inh” value (TIE1) was 0% and the “%Inh” value (TIE2) was 0%. The “%Inh” value (TLK1) was 13%.

`O=C(NCCCN1CCOCC1)c1cccc(Nc2nccc(Nc3ccc(Oc4ccccc4)cc3)n2)c1` [GW663929] was tested, and the “%Inh” value (TAOK2) was 0%, the “%Inh” value (TAOK3) was 0% and the “%Inh” value (TBK1) was 26%. For the same compound, the “%Inh” value (TEC) was 70%, the “%Inh” value (TESK1) was 0% and the “%Inh” value (TGFBR1; [1]) was 0%. The “%Inh” value (TGFBR2) was 7%, the “%Inh” value (TIE1) was 11% and the “%Inh” value (TIE2) was 0%. The “%Inh” value (TLK1) was 18%.

In the case of `O=c1cc(N2CCOCC2)nc2n(Cc3cccc(F)c3)ccn12` [GSK2297430], the “%Inh” value (TAOK2) is reported as 0%, the “%Inh” value (TAOK3) is reported as 0% and the “%Inh” value (TBK1) is reported as 0%. The “%Inh” value (TEC) was 0%, the “%Inh” value (TESK1) was 19% and the “%Inh” value (TGFBR1; [1]) was 0%. For the same compound, the “%Inh” value (TGFBR2) was 13%, the “%Inh” value (TIE1) was 7% and the “%Inh” value (TIE2) was 0%. The “%Inh” value (TLK1) was 6%.
